# PubChem BioAssay AID1347165 (National Center for Advancing Translational Sciences (NCATS), 2019)
# Out of some 220,000 compounds screened, about 5,700 (2.6%) were called active. About 18% were inconclusive and are not listed. The call rests on the fitted dose curve; in most records, active means well fitted inhibition curve with a large enough effect; inconclusive means small, poorly fitted or top-dose-only effect; inactive means no such curve, though single readings can be large or run the other way. What follows is part of a selection rich in actives, with near analogues and random picks from the rest. Where a call stands in place of a potency, no number is given.
# Target: Lysine-specific demethylase 5B (Homo sapiens) (UniProt Q9UGL1)
# Assay: Primary screen for KDM5B Histone Demethylases FDH-coupled qHTS; further: nearly all actives have a fitted effect of over 70% in size
# Details: FDH-coupled NADH fluorescence (FDH is formaldehyde dehydrogenase); series mostly up to 57.7 µM
# Outline: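 Inhibition is measured as reduced NADH fluorescence generation from FDH coupling to formaldehyde release. Truncated KDM5BΔAP at 200 nM final acts on H3K4me3 peptide (12.5 µM in substrate mix) in pH 7.5 HEPES buffer with Tween-20, 30 min, room temperature.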
# Potency means the concentration at half of the fitted maximal effect.
# Lysine-specific demethylase 5B (Homo sapiens), sequence (Q9UGL1 whole entry, looked up): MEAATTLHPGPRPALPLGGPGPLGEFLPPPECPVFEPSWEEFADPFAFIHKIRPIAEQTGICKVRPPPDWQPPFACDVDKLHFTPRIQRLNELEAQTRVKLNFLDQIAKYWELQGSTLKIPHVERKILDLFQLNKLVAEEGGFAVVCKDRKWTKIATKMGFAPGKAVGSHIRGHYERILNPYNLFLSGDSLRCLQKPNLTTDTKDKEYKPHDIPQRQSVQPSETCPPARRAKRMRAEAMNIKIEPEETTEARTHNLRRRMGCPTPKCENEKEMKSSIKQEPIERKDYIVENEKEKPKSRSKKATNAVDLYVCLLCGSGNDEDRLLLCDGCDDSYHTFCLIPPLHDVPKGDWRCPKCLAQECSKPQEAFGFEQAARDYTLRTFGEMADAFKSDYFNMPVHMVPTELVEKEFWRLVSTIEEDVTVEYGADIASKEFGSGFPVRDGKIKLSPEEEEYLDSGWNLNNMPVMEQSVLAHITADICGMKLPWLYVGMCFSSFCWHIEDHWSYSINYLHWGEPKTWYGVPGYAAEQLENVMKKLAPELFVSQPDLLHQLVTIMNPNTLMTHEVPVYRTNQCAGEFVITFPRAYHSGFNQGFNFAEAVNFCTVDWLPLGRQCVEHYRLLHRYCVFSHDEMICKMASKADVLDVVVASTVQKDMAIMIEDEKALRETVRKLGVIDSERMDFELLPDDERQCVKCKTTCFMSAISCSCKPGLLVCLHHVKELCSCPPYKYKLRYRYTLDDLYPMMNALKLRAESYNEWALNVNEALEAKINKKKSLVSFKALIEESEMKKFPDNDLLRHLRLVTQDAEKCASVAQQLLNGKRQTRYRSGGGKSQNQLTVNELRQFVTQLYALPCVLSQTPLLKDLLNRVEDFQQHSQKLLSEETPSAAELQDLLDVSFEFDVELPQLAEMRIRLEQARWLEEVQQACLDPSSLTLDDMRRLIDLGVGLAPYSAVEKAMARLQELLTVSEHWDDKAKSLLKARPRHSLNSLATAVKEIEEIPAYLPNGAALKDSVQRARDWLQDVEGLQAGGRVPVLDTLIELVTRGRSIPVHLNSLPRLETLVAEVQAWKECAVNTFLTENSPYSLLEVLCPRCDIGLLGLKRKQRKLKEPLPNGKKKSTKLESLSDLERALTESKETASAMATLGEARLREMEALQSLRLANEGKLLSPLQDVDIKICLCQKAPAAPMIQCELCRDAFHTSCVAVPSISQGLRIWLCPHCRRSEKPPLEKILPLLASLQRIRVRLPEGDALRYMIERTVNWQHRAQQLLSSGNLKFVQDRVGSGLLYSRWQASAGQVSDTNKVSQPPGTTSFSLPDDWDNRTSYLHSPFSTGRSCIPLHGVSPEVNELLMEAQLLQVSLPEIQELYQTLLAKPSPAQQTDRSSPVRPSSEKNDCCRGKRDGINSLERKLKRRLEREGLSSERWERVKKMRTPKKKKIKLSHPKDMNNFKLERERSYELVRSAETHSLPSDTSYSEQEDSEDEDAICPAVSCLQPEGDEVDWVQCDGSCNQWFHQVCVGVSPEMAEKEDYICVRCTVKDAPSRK
row,Compound,Potency
1,Cc1cc(C)c(CNC(=O)c2nc(-c3cccc(CO)c3)cc3c2ccn3C)c(=O)[nH]1,35.5 µM (active)
2,O=C1CC(c2noc(-c3ccc(F)c(Cl)c3)n2)CN1c1ccc(F)cc1 (configuration not stated),inactive
3,Cc1nnn2c(C(=O)NC3CC3)cccc12,35.5 µM (active)
4,COc1ccc(-c2[nH]nc3ncc(-c4cn[nH]c4)nc23)cc1F,inactive
5,COc1cccc(NC(=O)c2csnn2)c1,inactive
6,O=C(N[C@@H]1CN(Cc2c(F)cccc2F)C[C@H]1CO)c1ccccc1,inactive
7,Cc1noc(-c2cccn3c(CNC(=O)c4ccco4)nnc23)n1,28.2 µM (active)
8,O=C(Cc1ccc(F)cc1)NC1CCN(c2cc(-c3ccc(Cl)cc3)[nH]n2)CC1,inactive
9,O=c1cc(-c2ccccn2)oc2c(-c3ccccc3F)nccc12,17.8 µM (active)
10,CN(C)c1ccc(C(=O)/C=C/c2ccncc2)cc1,inactive
11,COc1ccc(CNC(=O)CN(Cc2ccccc2Cl)C(=O)c2csnn2)cc1,inactive
12,O=C1CCN(C(=O)c2ccc3ccccc3n2)CCCCCCN1,inactive
13,CC(=O)Nc1cccc(-c2n[nH]c3c2CC(=O)N(Cc2ccccc2F)C3)c1,inactive
14,COc1ccc(OCC2(C)COc3ccc(C(=O)NC4CCOCC4)cc3N2)cc1 (configuration not stated),25.1 µM (active)
15,CC(C)c1nc2nccc(-c3ccc4c(c3)OCCCO4)n2n1,22.4 µM (active)
16,COc1ccc(C(C)=O)cc1CN1CCN(C/C=C/c2ccccc2)CC1,inactive
17,CC1C(=O)Nc2ccccc2N1C(=O)c1ccc(F)cc1F (configuration not stated),inactive
18,CCc1cccc2c(C(=O)C(Nc3cccc(CO)c3)c3ccccc3)c[nH]c12 (configuration not stated),inactive
19,COC(=O)c1cccc(NC(=O)N2CCC3(CCC(=O)N(Cc4ccccc4)CC3)CC2)c1,inactive
20,COP(=O)(OC)c1nc(-c2cccs2)oc1NCc1ccc(C)cc1,inactive
21,COc1ccc(-c2[nH]nc3ncc(-c4ccccc4)nc23)c(C)c1,inactive
22,O=C(NC12CC3CC(CC(C3)C1)C2)c1cccc2ncccc12,inactive

row,Compound,Potency
1,COc1ccccc1-c1cc(C(=O)N(C)C)nc2c1cnn2C,89.1 µM (active)
2,Nc1nc(CCCNC(=O)C2NCCc3[nH]cnc32)cs1 (configuration not stated),25.1 µM (active)
3,NC(=O)CN1CCC(NC(=O)c2cccc(F)c2)CC1,inactive
4,O=C(c1ccccc1F)N1CCC(c2nn(-c3ccc(Cl)cc3)c(=O)[nH]2)CC1,inactive
5,O=C(NCc1ccc(Cl)cc1)c1cc(-c2ccc[nH]2)n[nH]1,inactive
6,COc1cccc(C(=O)Oc2ccc(C3(c4ccc(OC(=O)c5cccc(OC)c5)cc4)OC(=O)c4ccccc43)cc2)c1,inactive
7,CN(C)c1cccc(-c2cn(C)c(=O)n3cc(COc4ccc(Cl)cc4)nc23)c1,25.1 µM (active)
8,COc1ccc(C(=O)NCc2nnc3cc(-c4nc(C)no4)ccn23)cc1,25.1 µM (active)
9,CC(C)(C)C(=O)c1cn(CCOc2ccccc2F)c2ccccc12,inactive
10,CCCn1nc(C(=O)OCc2nc(-c3cccc(OC)c3)no2)c2ccccc2c1=O,inactive
11,Cc1cc(C)n(CCC(=O)N[C@@H]2CN(S(C)(=O)=O)C[C@H]2CN(C)C)n1,inactive
12,O=C(NC1CCCN(c2cc(-c3ccccc3)[nH]n2)C1)c1cccc2[nH]ccc12 (configuration not stated),28.2 µM (active)
13,CCN1CCN(C(c2ccccc2)c2c(O)cc(C)n(CC)c2=O)CC1 (configuration not stated),inactive
14,COc1cc(NC(=O)CSc2nnc3ccc(-c4ccncc4)nn23)cc(OC)c1,inactive
15,Cc1nnc(-c2cc(-c3ccccc3)ccn2)n1CCc1ccccc1,inactive
16,O=C(c1cc(Cl)cc(Cl)c1)N1CCN(C(=O)c2cc(Cl)ccc2F)CC1,inactive
17,CCC(C)c1ccc(NC(=S)N2CCCC2)cc1 (configuration not stated),inactive
18,CN(Cc1cccs1)C(=O)Cc1c[nH]c2ccccc12,inactive
19,O=C(NCc1ccc(Cl)nc1)c1cn2c(n1)CN(C(=O)c1cccnc1)CC2,inactive
20,CN(C)CCNC(=O)C[C@@H]1c2nc(NC(=O)c3ccc(C(C)(C)C)cc3)sc2C[C@@H]2[C@](C)(CO)[C@H](O)CC[C@]21C,inactive
21,Cc1cc(S(=O)(=O)c2cc3cc(F)cc(F)c3oc2=O)ccc1F,inactive
22,COc1ccc(-c2cc3c(=O)n(CCNC(=O)c4ccc(OC)cc4OC)ccn3n2)cc1,35.5 µM (active)

row,Compound,Potency
1,Cc1cc(NC(=O)CSc2nc(=O)cc(N)n2-c2ccc(F)cc2)no1,inactive
2,Cc1ccc(C(=O)C(C)OC(=O)Cc2n[nH]c(=O)c3ccccc23)cc1C (configuration not stated),inactive
3,O=C(c1ccc2cc[nH]c2c1)N1CCN(Cc2cnc[nH]2)CC(O)C1 (configuration not stated),25.1 µM (active)
4,CSCCC(NC(=O)[C@@H](NC(=O)c1ccc(F)cc1)C(C)C)c1nnc2ccccn12 (some centres not stated),inactive
5,O=C(NCc1ccc(Cl)nc1)c1c[nH]c2cccnc12,inactive
6,CN(C)c1ncccc1CNC(=O)Cc1ccccc1F,inactive
7,CC(C)(C)C(=O)NCCCC(=O)NCc1cccnc1,inactive
8,O=C(COC(=O)CCc1c[nH]c2ccccc12)NC1CC1,inactive
9,C=CCOC/C=C/C#CCN(CC=C)Cc1ccc(OC)cc1OC,inactive
10,Cc1cccc(N2CCN(C(=O)c3cc4n(n3)CC(c3ccc(Cl)cc3)OC4)CC2)c1 (configuration not stated),inactive
11,CN(C)C(=O)CN1C(=O)c2ccccc2C1c1cn(C)c2ccccc12 (configuration not stated),inactive
12,O=C(c1ccccc1F)N1CCC2(CC1)C(=O)NN=C2C1CC1,inactive
13,COc1cc(C(=O)OC2CCCCC2=O)ccc1OCc1ccccc1Cl (configuration not stated),inactive
14,Cc1cn2nc(C(=O)Nc3cc(F)cc(F)c3)cc2c(N(C)Cc2ccccc2)n1,25.1 µM (active)
15,O=C(c1ccccc1)c1ccc(C(=O)N2CCN(c3ccccc3)CC2)cc1,inactive
16,CCC(C(=O)NCCn1ccn2nc(-c3ccc(F)cc3)cc2c1=O)c1ccccc1 (configuration not stated),inactive
17,O=C(c1ccc(Cl)cc1)N(Cc1ccco1)c1ccc(O)cc1,inactive
18,O=C(Nc1ccccc1)N1CCc2nc(-c3ccccc3)nc(-c3ccc(Cl)cc3)c2C1,inactive
19,Cc1ccc2ncc([N+](=O)[O-])cc2c1,inactive
20,CC(C)(C)c1ccnc(N[C@H]2CO[C@H]3[C@@H]2OC[C@H]3OC(=O)Nc2cccc(C(F)(F)F)c2)n1,inactive
21,O=C(NCCCN1CCCC1)c1cccnc1,inactive
22,O=C(c1cccc(C(F)(F)F)c1)N1C[C@@H](CO)[C@H](c2ccccn2)C1,inactive

row,Compound,Potency
1,O=C(NC/C(=N/NC(=O)c1cccnc1)c1ccccc1)c1ccccc1,inactive
2,CCOC(=O)c1ccoc1CN1CCCC(O)C1 (configuration not stated),inactive
3,Cc1ccc(C)c(C(NC(=O)c2ccccc2C)c2cccnc2)c1 (configuration not stated),inactive
4,CC(=O)c1ccc(NC(=O)COc2ccccc2-c2nc(-c3ccccc3)no2)cc1,inactive
5,CNc1ccc(OC2CCN(C(=O)NCCc3ccccc3)CC2)nc1,28.2 µM (active)
6,O=C(Cn1c(=O)c2c(ncn2C2CCCC2)n(Cc2ccccc2)c1=O)NC1CCS(=O)(=O)C1 (configuration not stated),inactive
7,COC(=O)[C@H](C)NC(=O)C12CC3CC(CC(C3)C1)C2,inactive
8,NC(N)=N/N=C/c1ccc([N+](=O)[O-])cc1,inactive
9,CCOc1ccc(-c2cc3c(=O)n(CCNC(=O)c4ccc(OC)cc4C)ccn3n2)cc1,28.2 µM (active)
10,COc1ccccc1-c1cc(C(=O)NCc2cnn(C)c2)c2c(c1)N(C)CCO2,28.2 µM (active)
11,Cc1cc2oc(=O)cc(CN3CCN(CCc4ccncc4)CC3)c2cc1C,inactive
12,O=C(NCC1CC1)c1ccc(F)cc1,inactive
13,Cc1noc(C)c1-c1cnc2[nH]cc(CC(=O)N3CCOCC3)c2c1,35.5 µM (active)
14,COc1cccc(-c2cc(C3CCN(C(=O)Nc4ccccc4Cl)CC3)[nH]n2)c1,inactive
15,Cc1nc2cc(NC(=O)c3ccc(C(=O)c4ccccc4)cc3)ccc2o1,inactive
16,Cc1cc(C)c(NC(=O)CSc2nc3ccncc3[nH]2)c(C)c1,inactive
17,CCOC(=O)c1c(C)[nH]c(C)c1S(=O)(=O)N(C)CC(=O)Nc1cc(C)cc(C)c1,inactive
18,COc1ccc2c(COC(=O)c3cc4ccccc4cc3O)cc(=O)oc2c1,inactive
19,O=C(OCc1cccc(Cl)c1)c1ccc(N2CCOCC2)nc1,inactive
20,CCc1ccc(CCC(=O)NC)cc1,inactive
21,COc1ccc(-c2nc3ccc(C(=O)NCc4ccc(C)cc4)cc3nc2-c2ccc(OC)cc2)cc1,inactive
22,C=CCOC(=O)Nc1nc2c(s1)C[C@@H]1[C@](C)(CO)[C@H](O)CC[C@@]1(C)[C@@H]2CC(=O)N(CC)CC,inactive

row,Compound,Potency
1,C/C(=C\c1ccc([N+](=O)[O-])cc1)C(=O)c1ccccc1,inactive
2,CCOc1ccc(CC(=O)N[C@@H]2CN(c3ncccn3)C[C@H]2CN(C)C)cc1,25.1 µM (active)
3,Cn1c(SCC(=O)N2CCCC2)nnc1-c1ccc2c(c1)OCO2,inactive
4,C=CCNC(=O)N1CC[C@@H](CC(=O)O)[C@@H](CC2=NCCc3ccc(C)cc32)C1,inactive
5,CCNC(=O)NC(=O)C(C)Sc1nc(-c2ccccc2)c(-c2ccccc2)o1 (configuration not stated),inactive
6,COc1ccc(S(=O)(=O)NCCOc2ccccc2)cc1F,inactive
7,COCc1nnc(NC(=O)C2c3ccccc3C(=O)N(C3CCCC3)C23CCCC3)s1 (configuration not stated),inactive
8,O=C(OCc1nc2ccccc2o1)c1cc(F)cc(F)c1,inactive
9,Cc1ccccc1/C=C1\Oc2cc(OS(C)(=O)=O)ccc2C1=O,inactive
10,COc1ccc(C(=O)Nc2cccc(-c3nnc4n3CCCC4)c2)cc1,inactive
11,COc1ccc(OC2CN(CC3CCCCC3)C2)cc1,inactive
12,COc1ccc(NC(=O)CCCC2CCCCC2)c(OC)c1,inactive
13,CC1=NS(=O)(=O)N(Cc2ccccc2)C=C1C(=O)OCc1noc(C)n1,inactive
14,COc1ccc(CC(=O)Nc2ccc(C(=O)NC(C)(C)C)cc2)cc1,inactive
15,O=C(O)CSCc1cccnc1,inactive
16,Cc1cccc(C(=O)N2CCCC(C(=O)N3CCN(c4ccccn4)CC3)CCNC(=O)CC2)c1 (configuration not stated),15.8 µM (active)
17,CSc1ccc(CNC23CC4CC(C)(CC(C)(C4)C2)C3)cc1,inactive
18,c1ccc(-c2nc(CN3CCCC3c3cccs3)co2)cc1 (configuration not stated),inactive
19,CCN(CC)C(=O)[C@@H](C)C1CC[C@@]2(C)Cc3sc(N)nc3[C@@H](C)[C@@H]2[C@H]1O (some centres not stated),inactive
